High-throughput results deposited in PubChem by National Center for Advancing Translational Sciences (NCATS).
G9a block: inhibitors of human histone lysine methyltransferase G9a; G9a H3K9 monomethylation, AlphaScreen, 2 h; Potency, µM (titrated, usually from 102 µM), hits mostly inhibitors; Q96KQ7; 350,000 compounds, 8.8% hits; also: nearly all actives have a fitted effect of over 75% in size
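G9a (20 nM) was preincubated 15 min with compound, then reacted 2 h at room temperature with 500 nM biotin-H3K9 peptide and 20 µM SAM. Monomethyl-H3K9 detected by AlphaScreen using anti-H3K9me1 antibody.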
PLK1 PBD inh: inhibitors of human PLK1 polo-box domain binding; P53350; Plk1 PBD binding of FITC phosphopeptide, fluorescence polarization; Potency, µM, actives largely listed as inhibitors; 360,000 compounds, 2.8% hits; AID 720504; also: series mostly up to about 57 µM; nearly all actives have a fitted effect of over 65% in size
Target sequence (P53350 whole entry, looked up, the tested form may be a part): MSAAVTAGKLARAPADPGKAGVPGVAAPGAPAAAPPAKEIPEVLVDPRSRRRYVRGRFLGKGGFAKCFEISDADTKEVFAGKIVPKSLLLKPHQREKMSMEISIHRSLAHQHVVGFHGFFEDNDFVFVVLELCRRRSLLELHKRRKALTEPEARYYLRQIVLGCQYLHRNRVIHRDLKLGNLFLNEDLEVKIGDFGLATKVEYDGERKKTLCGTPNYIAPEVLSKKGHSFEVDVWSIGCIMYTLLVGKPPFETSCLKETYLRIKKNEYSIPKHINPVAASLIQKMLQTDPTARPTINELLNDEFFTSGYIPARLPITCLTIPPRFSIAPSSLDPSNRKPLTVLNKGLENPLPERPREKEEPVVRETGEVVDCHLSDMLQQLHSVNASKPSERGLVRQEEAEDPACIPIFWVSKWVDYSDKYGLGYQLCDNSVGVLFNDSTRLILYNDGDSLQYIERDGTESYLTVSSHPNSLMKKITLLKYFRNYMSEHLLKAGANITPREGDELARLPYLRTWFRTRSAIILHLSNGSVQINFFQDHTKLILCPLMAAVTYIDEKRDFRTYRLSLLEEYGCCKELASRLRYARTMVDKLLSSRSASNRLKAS
HP1b binding inh: HP1-beta chromodomain-methylated histone interaction inhibition. P83916. Potency, µM (titrated, usually from 114 µM), most hits filed as inhibitors. AlphaScreen HP1-beta / biotin-H3K9me3 peptide binding. 390,000 compounds, 0.56% hits; also: nearly all actives have a fitted effect of over 70% in size
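AlphaScreen: HP1-beta (50 nM) preformed 30 min with biotin-H3(1-18)K9me3 peptide (50 nM) in PBS pH 7.4, 0.01% Tween-20. Compound added for 30 min at RT, then streptavidin donor/nickel chelate acceptor beads (10 ug/mL) for 30 min.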
Sfp inh: inhibitors of Bacillus subtilis Sfp phosphopantetheinyl transferase | AID 1490 | Biochemical Sfp PPTase activity, qHTS | Q9F4F7 | 310,000 compounds, 3.5% hits | Potency, µM, hits mostly inhibitors;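 also: the enzyme is Sfp with the accession as filed and its product quenches rhodamine fluorescence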
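After 15 min at room temperature with compound, 15 nM Sfp received 5 uM rhodamine-CoA plus 12.5 uM BHQ-2-ybbR (50 mM Hepes pH 7.6, 10 mM MgCl2). Rate came from the fluorescence difference over 30 min, ex 525/em 598 nm.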
JMJD2A Tudor inh: JMJD2A Tudor domain (human) inhibition. O75164. AlphaScreen JMJD2A-Tudor / H3K4me3 peptide binding. Potency, µM (series often up to 114 µM), actives largely listed as inhibitors. 390,000 compounds, 4.4% hits. AID 504339; also: nearly all actives have a fitted effect of over 50% in size
BAZ2B inh: blocks human BAZ2B; Q9UIF8; AlphaScreen BAZ2B-H3K14Ac peptide displacement; Potency, µM (top dose mostly 114 µM), actives largely listed as inhibitors; 360,000 compounds, 4.4% hits; also: nearly all actives have a fitted effect of over 60% in size
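AlphaScreen displacement: compounds (up to 110uM) incubated 30 min at room temperature with a preformed 50 nM BAZ2B/50 nM biotinylated H3K14Ac peptide complex in PBS pH 7.4 with Tween-20. Donor and acceptor beads at 10 ug/mL final added, 20 min light-protected before reading.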
Of the large screens only hits and unclear results are named; the others gave an inactive call; ! = repeats disagree. Most compounds without a hit are left out; they make up all but 12% or so of the library. Calls follow the shape of the dose curve; as a rule, active = well fitted curve in the direction sought with a large enough effect; inconclusive = small, poorly fitted or top-dose-only effect, or another doubt; inactive = no such curve, though single readings can be large; an effect the other way counts as inactive or inconclusive.

Cc1ccc(N2CC(C(=O)Nc3nnc(SCC(=O)NCC4CCCO4)s3)CC2=O)cc1C (centres undefined)	G9a block 40µM
CCc1c(C)sc(NC(=O)c2cc(-c3ccc(O)cc3)on2)c1C#N	G9a block 45µM, PLK1 PBD inh 19µM
O=C(C=Cc1ccc2c(c1)OCO2)c1ccccc1	none (no result: G9a block, Sfp inh, BAZ2B inh)
COc1ccc(C(=O)Nc2ccc(-c3nnn(CC(=O)N4CCN(C(=O)c5ccco5)CC4)n3)cc2)cc1	G9a block 50µM, BAZ2B inh 79µM
COc1ccc(NC(=O)C2CCN(S(=O)(=O)c3c(C)noc3/C=C/c3ccco3)CC2)cc1	JMJD2A Tudor inh 10µM (no result: PLK1 PBD inh, Sfp inh, BAZ2B inh)
CCOc1cc(C(=S)N2CCOCC2)ccc1OS(=O)(=O)c1ccccc1[N+](=O)[O-]	G9a block 10µM, BAZ2B inh inconclusive
Cc1cccc(NC(=O)CC2(CC(=O)O)CCCC2)c1	none
CCc1ccccc1Nc1nc(N)nc(CSCC(=O)c2cc(C)n(C)c2C)n1	G9a block inconclusive, JMJD2A Tudor inh inconclusive, BAZ2B inh 56µM
Cc1cc2n(n1)CCCN2C(=O)Nc1ccc(F)c(Cl)c1	none (no result: PLK1 PBD inh, Sfp inh)
CC(C)c1ccc(N(C(=O)c2snc(C(N)=O)c2N)C(C(=O)NCC2CCCO2)c2ccc(N(C)C)cc2)cc1 (centres undefined)	G9a block 13µM, HP1b binding inh inconclusive, JMJD2A Tudor inh 18µM, BAZ2B inh 22µM
O=C(c1ccncc1)N1CCN(S(=O)(=O)c2ccccc2Br)CC1	none (no result: Sfp inh)
CN(C1=C(NC(=O)c2ccc(Cl)cc2)C(=O)c2ccccc2C1=O)c1ccccc1	G9a block 8.9µM, JMJD2A Tudor inh 4.5µM, BAZ2B inh 8.9µM
Cc1ccc(NC(=S)Nc2ccc3cn[nH]c3c2)cc1C	G9a block inconclusive
O=C(N[C@H](C(=O)O)c1ccccc1)C1CCC(Cn2cnc3ccccc3c2=O)CC1 (some centres undefined)	none
COc1ccc(C(=O)CC(C#N)c2ccc3c(c2)OCO3)cc1OC (centres undefined)	none (no result: G9a block, HP1b binding inh, Sfp inh, JMJD2A Tudor inh, BAZ2B inh)
O=C(Nc1ccc(F)cc1)c1ccc2nc[nH]c2c1	none
Cc1ccc(S(=O)(=O)N2CCN(Cc3ccccc3C(F)(F)F)CC2)cc1	G9a block 32µM, HP1b binding inh inconclusive, Sfp inh inconclusive, JMJD2A Tudor inh inconclusive, BAZ2B inh 56µM
CCCOc1ccc(C2C(C(=O)c3cc4ccccc4o3)=C(O)C(=O)N2c2cc(C)on2)cc1OC (centres undefined)	PLK1 PBD inh inconclusive (no result: G9a block)
CN1/C(=N\O)c2cccc3cccc1c23	G9a block 32µM, PLK1 PBD inh 27µM
Cc1ccc(-c2noc(CN3CCN(C(c4ccccc4)c4ccccc4)CC3)n2)cc1	none
Oc1ccc(/C=N/NC2=NCCCCC2)cc1	G9a block 40µM
O=C(CCl)Nc1cc2[nH]c(=O)[nH]c2cc1Br	G9a block 50µM
Cc1ccc(CS(=O)(=O)c2ncc(Cl)c(C(=O)Nc3ccc(OC(F)F)cc3)n2)cc1	PLK1 PBD inh 21µM, JMJD2A Tudor inh inconclusive (no result: G9a block)
Cc1ccc(C)n1-c1nnc(N2CCCC(C(=O)NCc3cccc(Cl)c3)C2)s1 (centres undefined)	none (no result: PLK1 PBD inh, Sfp inh)
COc1cc2c(cc1OC)CN(CC(=O)Nc1ccc(F)cc1)C(C(=O)O)C2 (centres undefined)	G9a block inconclusive, Sfp inh inconclusive, BAZ2B inh 79µM
Cc1cc(O)c(C(c2ccccc2)N2CCN(c3ccc(F)cc3)CC2)c(=O)n1Cc1ccco1 (centres undefined)	G9a block inconclusive, JMJD2A Tudor inh inconclusive (no result: PLK1 PBD inh, Sfp inh)
Cn1c(CCC(=O)Nc2cc(S(C)(=O)=O)ccc2Cl)nc2cc(S(=O)(=O)N3CCOCC3)ccc21	G9a block 10µM, PLK1 PBD inh inconclusive, BAZ2B inh 79µM (no result: Sfp inh)
COc1ccc(N2CCN(C(=O)c3cccc(F)c3)CC2)c([N+](=O)[O-])c1	JMJD2A Tudor inh inconclusive, BAZ2B inh inconclusive
Cc1ccc(C(=O)NCC(=O)OCc2cc(=O)n3nc(C4CCCCC4)sc3n2)cc1	none (no result: PLK1 PBD inh, Sfp inh)
COc1c(Br)cc(/C=N/n2c(-c3ccccc3)n[nH]c2=S)c(O)c1Br	PLK1 PBD inh inconclusive, Sfp inh 50µM, JMJD2A Tudor inh inconclusive (no result: G9a block)
Clc1cccc(CN2CCC(Cc3ccccc3)CC2)c1	G9a block 3.5µM, HP1b binding inh inconclusive, Sfp inh inconclusive, JMJD2A Tudor inh 3.2µM, BAZ2B inh 50µM
O=C(Cn1nc(-c2ccccc2)c2cnc3ccc(F)cc3c21)NC1CCCC1	none (no result: PLK1 PBD inh, Sfp inh)
COc1ccc(CNCc2ccco2)cc1OCc1ccccc1	G9a block 13µM, HP1b binding inh inconclusive, Sfp inh inconclusive, JMJD2A Tudor inh 13µM, BAZ2B inh 79µM
O=C(CN1C(=O)NC2(CCCCC2)C1=O)Nc1ccccc1N1CCCC1	none (no result: Sfp inh)
CC(C)(C)C(=O)[C@H]1[C@H](c2ccccc2)[C@@]2(N=C(c3ccccc3)OC2=O)C2c3ccccc3C=NN21 (some centres undefined)	G9a block 79.4µM, JMJD2A Tudor inh inconclusive
